Reference: PubChem BioAssay (Tox21)
Records with an inconclusive call do not appear. Where a call stands in place of a potency, no number is given. The source made the active and inactive calls. Unless noted, calls come from the whole dose curve.

How the values were obtained:
[1] = Nuclear factor erythroid 2-related factor 2/antioxidant responsive element (Nrf2/ARE) small molecule agonists: luciferase reporter gene qHTS assay in human keratinocytes (AID 1919969); note: nearly all actives have a fitted effect of over 35% in size; note: potency is the fitted concentration of half-maximal effect
[2] = target: Gonadotropin-releasing hormone receptor (Homo sapiens) (UniProt P30968); test: Human gonadotropin-releasing hormone receptor (GnRHR) small molecule agonists, calcium flux assay in GnRHR-HEK293 cells (AID 1920063); note: nearly all actives have a fitted effect of over 35% in size
Summary of the method: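 Agonist activity was measured as intracellular calcium flux in HEK293 cells engineered to stably express human GnRHR. After dye loading for 1 hour at 37 C, compounds in DMSO were added and fluorescence was followed for 3 minutes.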

[3] = target: KiSS-1 receptor (Homo sapiens) (UniProt Q969F8); test: Human kisspeptin (KISS1R) small molecule agonists, calcium flux assay in KISS1R-HEK293 cells (AID 1920064; active = well fitted activation curve with a large enough effect in the repeat runs)
Summary of the method: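 Agonist activity is monitored as intracellular calcium rise in engineered HEK293 cells carrying human KISS1R. Cells are dye-loaded for 1 h at 37 C before compound addition, and fluorescence is recorded for 3 min.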

[4] = G protein-coupled receptor (GPCR) small molecule agonists, calcium flux assay: HEK293 wild type cell line counter screen (AID 1920065)
Summary of the method: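 Seed cells, incubate 18 h (37 C, 5% CO2); add calcium dye, 1 h at 37 C; pin-transfer compounds, ATP control or DMSO; read fluorescence 480/540 nm each second for 3 min.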

[5] = p53 small molecule agonists, cell-based qHTS assay with rat liver microsomes (AID 1963578)
Summary of the method: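 p53RE-bla cells were exposed to compounds together with rat liver microsomes (0.5 mg/mL final) and NADPH (0.5 mg/mL final) for 16 h at 37 C, then read by LiveBLAzer beta-lactamase fluorescence after 2 h at room temperature.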

[6] = p53 small molecule agonists, cell-based qHTS assay with human liver microsomes: qHTS cell viability counter screen (AID 1963579); note: nearly all actives have a fitted effect of over 45% in size
Summary of the method: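 p53RE-bla cells (4,000/well) were pre-incubated 5 h at 37 C, then given compounds in DMSO plus human liver microsomes (0.5 mg/mL final) and NADPH (0.5 mg/mL final) for 16 h at 37 C. Viability was read by CellTiter-Glo luminescence.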

[7] = p53 small molecule agonists, cell-based qHTS assay with rat liver microsomes: qHTS cell viability counter screen (AID 1963580); note: nearly all actives have a fitted effect of over 45% in size
Summary of the method: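 Rat liver microsome (0.5 mg/mL final) and NADPH (0.5 mg/mL final) co-incubation with compounds for 16 h at 37 C on HCT-116 p53RE-bla cells; cytotoxicity taken from intracellular ATP luminescence.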

[8] = target: 5-hydroxytryptamine receptor 2A (Homo sapiens) (UniProt P28223); test: 5-hydroxytryptamine receptor 2A (HTR2A) small molecule antagonists, cell-based qHTS assay (AID 1963586); note: nearly all actives have a fitted effect of over 45% in size; note: potency is the fitted concentration of half-maximal effect
Summary of the method: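 CHO cells stably expressing human HTR2A were plated for 18 h at 37 C, then loaded with calcium dye for 1 h. Compounds were preincubated 5 min at room temperature before DOI (4 nM solution) was added. Kinetic fluorescence was read for 3 min.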

[9] = target: 5-hydroxytryptamine receptor 2A (Homo sapiens) (UniProt P28223); test: 5-hydroxytryptamine receptor 2A (HTR2A) small molecule agonists, cell-based qHTS assay (AID 1963587); note: nearly all actives have a fitted effect of over 30% in size
Summary of the method: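 Kinetic calcium-flux fluorescence (2 min, 1 sec intervals) after compound addition in agonist mode. HTR2A-CHO cells were cultured 18 h, then dye-loaded 1 h at 37 C.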

[10] = target: Muscarinic acetylcholine receptor M1 (Homo sapiens) (UniProt P11229); test: Cholinergic receptor muscarinic 1 (CHRM1) small molecule antagonists, cell-based qHTS assay (AID 1963588); note: nearly all actives have a fitted effect of over 40% in size
Summary of the method: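 Compounds were tested at 15 concentrations in three independent runs. Dye-loaded CHRM1-CHO cells were exposed 5 min at room temperature before stimulation by acetylcholine added at 50nM. Intracellular calcium was read kinetically on FDSS for 3 min.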

[11] = target: Muscarinic acetylcholine receptor M1 (Homo sapiens) (UniProt P11229); test: Cholinergic receptor muscarinic 1 (CHRM1) small molecule agonists, cell-based qHTS assay (AID 1963589); note: nearly all actives have a fitted effect of over 35% in size
Summary of the method: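 Cells were plated and incubated 18 h at 37 C/5% CO2, loaded with calcium dye for 1 h at 37 C, then treated with compounds in DMSO. Fluorescence was recorded kinetically at 1 sec intervals.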

[12] = cAMP Responsive Elements (CRE) small molecule agonists, cell-based qHTS assay (AID 1963590)
Summary of the method: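 Cells carrying a CRE-driven beta-lactamase reporter (HEK 293T) are seeded, incubated overnight (18 h), and treated with test compounds for 3 h at 37 C; reporter activity is then detected with a FRET substrate after 2 h at room temperature.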

[13] = target: D(2) dopamine receptor (Homo sapiens) (UniProt P14416); test: Dopamine D2 receptor (DRD2) small molecule agonists, cell-based qHTS assay (AID 1963594); note: nearly all actives have a fitted effect of over 35% in size; note: potency is the fitted concentration of half-maximal effect
Summary of the method: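 cAMP accumulation in DRD2-HEK293 cells measured by HTRF after 1 h detection; compounds added 10 min before NKH477 (200nM […]) forskolin-analogue stimulation, 30 min at room temperature, with Ro20-1724 present at 0.1 mM final.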

[14] = target: D(2) dopamine receptor (Homo sapiens) (UniProt P14416); test: Dopamine D2 receptor (DRD2) small molecule antagonists, cell-based qHTS assay (AID 1963595; active = well fitted inhibition curve with a large enough effect in the signal ratio in the repeat runs, with a control signal flat; the % refers to the signal ratio; note: potency is the fitted concentration of half-maximal effect)
Summary of the method: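 Antagonist mode in DRD2-HEK293 cells: after compound addition with 0.1 mM Ro20-1724, cells received quinpirole (12 nM) and NKH477 (200 nM) for 30 min at room temperature; HTRF cAMP read after 1 h detection.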

[15] = p53 small molecule agonists, cell-based qHTS assay (AID 1963582; active = well fitted activation curve with a large enough effect in the signal ratio in the repeat runs, not every such curve was filed as active; the % refers to the signal ratio)
Summary of the method: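 Cells carrying a p53-responsive bla reporter are treated with test compounds for 16 h at 37 C; beta-lactamase activity is then detected with LiveBLAzer B/G FRET substrate after 2 h at room temperature.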

[16] = p53 small molecule agonists, cell-based qHTS assay: qHTS cell viability counter screen (AID 1963581); note: nearly all actives have a fitted effect of over 45% in size
Summary of the method: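 Viability was counter-screened in parallel with the p53 agonist reporter by measuring intracellular ATP luminescence in the same HCT-116 p53RE-bla wells after 16 h compound treatment at 37 C.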

[17] = target: Beta-2 adrenergic receptor (Homo sapiens) (UniProt P07550); test: Adrenergic beta2 receptor (ADRB2) small molecule antagonists, cell-based qHTS assay (AID 1963592); note: series mostly up to about 92 µM; nearly all actives have a fitted effect of over 50% in size
Summary of the method: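 Assay format: CHO-ADRB2 cells, 18-20hr seeding at 37C/5% CO2, then compound plus 1nM isoproterenol agonist mix for 0.5hr RT. Homogeneous time-resolved fluorescence cAMP detection after 1hr, expressed as 665/615 nm ratio.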

[18] = p53 small molecule agonists, cell-based qHTS assay with human liver microsomes (AID 1963577)
Summary of the method: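 p53RE-bla reporter cells were pre-incubated 5 h at 37 C, then treated with compounds plus human liver microsomes (0.5 mg/mL final) and NADPH (0.5 mg/mL final) for 16 h at 37 C. Beta-lactamase activity was read by LiveBLAzer fluorescence after 2 h at room temperature.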

[19] = cAMP Responsive Elements (CRE) small molecule antagonists, cell-based qHTS assay (AID 1963591; active = well fitted inhibition curve with a large enough effect in the signal ratio in the repeat runs, not every such curve was filed as active; the % refers to the signal ratio)
Summary of the method: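 Cells (CRE-bla HEK 293T, DMEM with 10% dialyzed FBS and 25 mM HEPES) are seeded and incubated 18 h. Compounds are added with NKH477 agonist at 0.25 uM final for 3 h, then FRET substrate for 2 h.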

[20] = target: Beta-2 adrenergic receptor (Homo sapiens) (UniProt P07550); test: Adrenergic beta2 receptor (ADRB2) small molecule agonists, cell-based qHTS assay (AID 1963593);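 note: CHO cells stably overexpressing human ADRB2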
Summary of the method: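 CHO cells stably over-expressing ADRB2 were plated overnight at 37C, then dosed with compounds plus a stimulation mix containing 100uM IBMX and 25uM Ro-20-1724 for 0.5hr at room temperature. cAMP was measured by HTRF competition, 1hr.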

Chain of D(2) dopamine receptor (Homo sapiens) (P14416 whole entry, looked up): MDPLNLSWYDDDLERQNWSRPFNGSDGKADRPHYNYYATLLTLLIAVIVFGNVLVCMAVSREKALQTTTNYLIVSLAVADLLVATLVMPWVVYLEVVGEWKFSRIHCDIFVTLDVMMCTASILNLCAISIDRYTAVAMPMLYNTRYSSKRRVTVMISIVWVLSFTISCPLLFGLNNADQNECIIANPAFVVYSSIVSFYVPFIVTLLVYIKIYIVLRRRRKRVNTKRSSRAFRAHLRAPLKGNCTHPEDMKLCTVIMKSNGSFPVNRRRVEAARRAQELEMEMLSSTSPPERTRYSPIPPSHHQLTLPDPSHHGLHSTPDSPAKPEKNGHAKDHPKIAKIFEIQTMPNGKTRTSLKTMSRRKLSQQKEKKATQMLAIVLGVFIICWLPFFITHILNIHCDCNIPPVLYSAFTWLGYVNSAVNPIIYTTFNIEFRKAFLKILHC
Chain of 5-hydroxytryptamine receptor 2A (Homo sapiens) (P28223 whole entry, looked up): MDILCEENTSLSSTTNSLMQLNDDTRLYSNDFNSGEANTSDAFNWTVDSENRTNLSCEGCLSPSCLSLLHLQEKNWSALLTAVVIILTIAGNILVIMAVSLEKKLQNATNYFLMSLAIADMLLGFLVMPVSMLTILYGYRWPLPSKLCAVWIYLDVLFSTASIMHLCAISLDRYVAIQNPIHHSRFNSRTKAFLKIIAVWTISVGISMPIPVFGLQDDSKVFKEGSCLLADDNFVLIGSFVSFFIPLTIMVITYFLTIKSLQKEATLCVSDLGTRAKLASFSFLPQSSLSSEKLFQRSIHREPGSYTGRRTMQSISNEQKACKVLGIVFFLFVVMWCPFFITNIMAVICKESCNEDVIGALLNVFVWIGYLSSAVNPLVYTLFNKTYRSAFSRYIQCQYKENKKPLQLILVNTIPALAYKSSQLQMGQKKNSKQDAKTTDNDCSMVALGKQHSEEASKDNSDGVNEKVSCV
Chain of Muscarinic acetylcholine receptor M1 (Homo sapiens) (P11229 whole entry, looked up): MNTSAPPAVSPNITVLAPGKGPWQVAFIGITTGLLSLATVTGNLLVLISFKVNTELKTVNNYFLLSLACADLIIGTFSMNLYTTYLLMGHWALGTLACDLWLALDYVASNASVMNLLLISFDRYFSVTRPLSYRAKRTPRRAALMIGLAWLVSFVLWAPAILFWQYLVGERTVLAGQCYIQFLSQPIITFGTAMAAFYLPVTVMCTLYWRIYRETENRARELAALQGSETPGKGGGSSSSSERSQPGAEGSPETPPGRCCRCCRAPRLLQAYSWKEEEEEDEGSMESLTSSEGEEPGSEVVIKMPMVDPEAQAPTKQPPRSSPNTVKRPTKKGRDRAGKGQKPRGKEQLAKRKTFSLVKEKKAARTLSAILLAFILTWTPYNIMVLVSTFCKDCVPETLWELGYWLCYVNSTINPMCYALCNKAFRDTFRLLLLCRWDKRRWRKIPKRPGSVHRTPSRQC
Chain of Beta-2 adrenergic receptor (Homo sapiens) (P07550 whole entry, looked up): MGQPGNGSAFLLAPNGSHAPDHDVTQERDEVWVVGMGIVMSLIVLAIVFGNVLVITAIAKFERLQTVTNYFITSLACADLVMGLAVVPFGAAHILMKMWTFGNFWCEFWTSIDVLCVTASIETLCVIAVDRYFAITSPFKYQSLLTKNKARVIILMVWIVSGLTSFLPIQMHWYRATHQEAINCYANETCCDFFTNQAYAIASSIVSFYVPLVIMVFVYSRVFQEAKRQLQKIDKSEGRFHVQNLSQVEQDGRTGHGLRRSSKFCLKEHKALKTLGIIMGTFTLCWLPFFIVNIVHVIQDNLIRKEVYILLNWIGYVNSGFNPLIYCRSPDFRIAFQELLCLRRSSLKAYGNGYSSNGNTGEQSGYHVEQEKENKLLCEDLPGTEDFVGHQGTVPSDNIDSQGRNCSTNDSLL
Chain of Gonadotropin-releasing hormone receptor (Homo sapiens) (P30968 whole entry, looked up): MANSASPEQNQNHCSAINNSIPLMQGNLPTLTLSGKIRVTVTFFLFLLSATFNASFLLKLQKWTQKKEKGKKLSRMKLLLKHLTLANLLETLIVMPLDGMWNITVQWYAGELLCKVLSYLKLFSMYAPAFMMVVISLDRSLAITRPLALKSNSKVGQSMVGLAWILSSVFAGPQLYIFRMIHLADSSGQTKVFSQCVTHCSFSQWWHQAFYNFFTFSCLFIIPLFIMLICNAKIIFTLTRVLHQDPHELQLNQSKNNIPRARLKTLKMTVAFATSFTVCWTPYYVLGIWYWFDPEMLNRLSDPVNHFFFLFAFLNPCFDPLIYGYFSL
Chain of KiSS-1 receptor (Homo sapiens) (Q969F8 whole entry, looked up): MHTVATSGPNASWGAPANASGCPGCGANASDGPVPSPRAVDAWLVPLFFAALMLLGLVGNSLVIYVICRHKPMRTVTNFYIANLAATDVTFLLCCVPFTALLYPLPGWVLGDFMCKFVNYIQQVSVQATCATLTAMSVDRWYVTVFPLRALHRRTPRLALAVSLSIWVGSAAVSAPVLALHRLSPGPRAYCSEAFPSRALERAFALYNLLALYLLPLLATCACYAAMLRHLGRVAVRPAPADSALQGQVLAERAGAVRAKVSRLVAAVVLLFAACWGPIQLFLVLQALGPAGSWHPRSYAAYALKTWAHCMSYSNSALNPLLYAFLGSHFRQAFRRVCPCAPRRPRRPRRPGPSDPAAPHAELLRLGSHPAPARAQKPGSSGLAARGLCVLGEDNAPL

Compound: CN1C[C@@H](NS(=O)(=O)N(C)C)C[C@@H]2c3cccc4c3c(cn4C)C[C@H]21
- Potency [1]: inactive
- Potency [2]: inactive
- Potency [3]: inactive
- Potency [4]: inactive
- Potency [5]: inactive
- Potency [6]: inactive
- Potency [7]: inactive
- Potency [8]: 130 nM (active)
- Potency [9]: inactive
- Potency [10]: inactive
- Potency [11]: inactive
- Potency [12]: inactive
- Potency [13]: 3760 nM (active)
- Potency [14]: 1190 nM (active)

Compound: Nc1ccccc1C(=O)OC/C=C/c1ccccc1
- Potency [1]: inactive
- Potency [2]: inactive
- Potency [3]: inactive
- Potency [4]: inactive
- Potency [5]: inactive
- Potency [7]: inactive
- Potency [15]: inactive
- Potency [8]: inactive
- Potency [11]: inactive
- Potency [13]: inactive
- Potency [14]: inactive

Compound: C=CC(=O)OCC
- Potency [1]: inactive
- Potency [2]: inactive
- Potency [3]: inactive
- Potency [4]: inactive
- Potency [6]: inactive
- Potency [7]: inactive
- Potency [16]: inactive
- Potency [8]: inactive
- Potency [9]: inactive
- Potency [10]: inactive
- Potency [11]: inactive
- Potency [12]: inactive
- Potency [17]: inactive
- Potency [13]: inactive
- Potency [14]: inactive

Compound: O=[N+]([O-])c1c2ccccc2cc2ccccc12
- Potency [1]: 21400 nM (active)
- Potency [2]: inactive
- Potency [3]: inactive
- Potency [4]: inactive
- Potency [5]: inactive
- Potency [6]: inactive
- Potency [9]: inactive
- Potency [10]: inactive
- Potency [11]: inactive
- Potency [13]: inactive

Compound: CC(=O)c1cc(C(C)(C)C)cc2c1CCC2(C)C
- Potency [1]: inactive
- Potency [2]: inactive
- Potency [3]: inactive
- Potency [4]: inactive
- Potency [18]: inactive
- Potency [6]: inactive
- Potency [7]: inactive
- Potency [16]: inactive
- Potency [15]: inactive
- Potency [8]: inactive
- Potency [9]: inactive
- Potency [10]: inactive
- Potency [11]: inactive
- Potency [12]: inactive
- Potency [19]: inactive
- Potency [17]: inactive
- Potency [20]: inactive
- Potency [13]: inactive
- Potency [14]: inactive

Compound: O=C(Nc1ccccc1)Nc1ccnc(Cl)c1
- Potency [1]: inactive
- Potency [2]: inactive
- Potency [3]: inactive
- Potency [4]: inactive
- Potency [5]: inactive
- Potency [6]: inactive
- Potency [7]: inactive
- Potency [9]: inactive
- Potency [10]: inactive
- Potency [11]: inactive
- Potency [17]: inactive
- Potency [13]: inactive
- Potency [14]: inactive

Compound: O=C(Nc1ccccc1)c1ccccc1I
- Potency [1]: inactive
- Potency [2]: inactive
- Potency [3]: inactive
- Potency [4]: inactive
- Potency [6]: inactive
- Potency [7]: inactive
- Potency [16]: inactive
- Potency [8]: inactive
- Potency [9]: inactive
- Potency [10]: inactive
- Potency [11]: inactive
- Potency [12]: inactive
- Potency [19]: inactive
- Potency [17]: inactive
- Potency [13]: inactive
- Potency [14]: inactive

Compound: Oc1c(Cl)c(Cl)cc(Cl)c1Cl
- Potency [1]: inactive
- Potency [2]: inactive
- Potency [3]: inactive
- Potency [4]: inactive
- Potency [5]: inactive
- Potency [6]: inactive
- Potency [7]: inactive
- Potency [16]: inactive
- Potency [8]: inactive
- Potency [9]: inactive
- Potency [10]: inactive
- Potency [11]: inactive
- Potency [17]: inactive
- Potency [20]: inactive
- Potency [13]: inactive
- Potency [14]: inactive
